According to PubChem BioAssay:
“And” between values parts separate entries of the source, which are not always exact repeats. Equal entries are not always repeated. The source made the active and inactive calls.

Assays:
[1] = tested on: XIP peptide (Xip251-270) binding; experiment: small-molecule binders of XIP peptide, primary screen, biochemical, small-molecule microarray, fluorescence 635/667 nm, 0.1 µg/mL protein (AID 1182); details: fluorescent protein binding, 635 nm, higher = more signal, called active from +8 up or from −8 down
XIP peptide (Xip251-270) = experiment: small-molecule binders of XIP peptide, primary screen, biochemical, small-molecule microarray, fluorescence 635/667 nm, 0.5 µg/mL protein (AID 1183); details: small-molecule microarray binding, fluorescence 635 nm; higher = more signal
[2] = Plasmodium falciparum growth inhibition, primary screen, strain 3D7, DAPI fluorescence, 100 nL (AID 1184);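 also: parasites grown inside human red blood cells in medium with human serum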; details: P. falciparum 3D7 growth, 3 d, higher = more signal
[3] = target: Homeobox protein Hox-A13 (Mus musculus) (UniProt Q62424); experiment: inhibitors of HoxA13-DNA binding, primary screen, biochemical, fluorescence polarization, labeled oligonucleotide (AID 1185); details: 15 min, higher = more signal, called active from +8 up or from −8 down
Chain of Homeobox protein Hox-A13 (Mus musculus) (Q62424 whole entry, looked up): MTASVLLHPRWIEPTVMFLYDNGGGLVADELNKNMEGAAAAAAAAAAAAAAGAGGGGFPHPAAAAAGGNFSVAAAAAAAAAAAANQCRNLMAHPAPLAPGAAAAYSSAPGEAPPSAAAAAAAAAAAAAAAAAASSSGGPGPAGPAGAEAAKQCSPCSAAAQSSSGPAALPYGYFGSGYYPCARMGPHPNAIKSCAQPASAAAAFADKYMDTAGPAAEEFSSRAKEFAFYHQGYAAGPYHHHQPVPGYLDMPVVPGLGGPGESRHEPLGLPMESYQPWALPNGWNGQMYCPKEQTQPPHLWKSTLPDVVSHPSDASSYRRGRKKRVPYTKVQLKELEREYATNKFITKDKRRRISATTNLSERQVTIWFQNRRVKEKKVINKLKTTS

SMILES | composite z-score [1] | composite z-score (XIP peptide (Xip251-270)) | z-score [2] | z-score [3]
COc1ccc(COC(=O)NN=C2C[C@@H](O)[C@@H](O)[C@@H]3[C@@H]4C(=O)N(C(C)(C)C)C(=O)[C@@H]4CC[C@H]23)cc1 | 2.23 (inactive) | 0.801 | 0.189 | 0.471 (inactive)
COC(=O)C1=C(C)N(Cc2ccccc2)C2=C(C(=O)c3ccccc3)[C@H](c3ccccc3)[C@@](O)(C(=O)OC)C(=O)N2[C@@H]1c1ccccc1 | -0.149 (inactive) and -0.059 (inactive) | 0.675 and 0.323 | -0.467 and 0.501 | -1.74 (inactive) and -0.745 (inactive)
C[C@@H]1CC[C@H]2C(=O)N3[C@@H](CC[C@@H](C)[C@@H]3c3ccc(-c4ccco4)cc3)C(=O)N2[C@H]1c1ccc(-c2ccco2)cc1 | 1.47 (inactive) | 0.827 and 0.789 | 0.376 and 0.75 | -1.46 (inactive) and 0.517 (inactive)
CO[C@H]1COC(=O)CC=C[C@@H](C)COC(=O)[C@H](CCSC)NC(=O)CC=C[C@@H]1C | 0.218 (inactive) and 0.322 (inactive) | 0.421 and 0.562 | -1.51 and -0.356 | -0.947 (inactive) and -0.902 (inactive)
CCN1C(=O)[C@H]2[C@H]3[C@H](O)[C@H](O)CC(=NOC)[C@@H]3CC[C@H]2C1=O | -0.397 (inactive) | 0.774 | 0.638 | 1.98 (inactive)
CO[C@H]1COC(=O)CC=C[C@H](C)[C@H](OC)COC(=O)[C@@H](C)COC(=O)CC=C[C@@H]1C | -0.205 (inactive) and 0.308 (inactive) | 0.602 and -0.337 | 0.298 and 0.795 | 0.397 (inactive) and 0.774 (inactive)
CCN1C(=O)[C@H]2[C@H]3[C@H](O)[C@H](O)CC(=NOC[C@@H](O)COCc4ccco4)[C@@H]3CC[C@H]2C1=O | -0.24 (inactive) and 1.01 (inactive) | 0.232 and 0.595 | 0.0479 and -0.919 | -0.849 (inactive) and -2.85 (inactive)
CCCNC(=O)OC[C@H]1O[C@H](CCON=C(C)CCN2CCc3nc(-c4ccccc4)c(-c4ccccc4)cc3C2)C=C[C@@H]1Oc1ccc(OC)cc1 | -0.377 (inactive) | 0.201 | -0.821 | -2.84 (inactive)
COC(=O)C1=C(C)N(Cc2ccccc2)C2=C3C(=O)CCC[C@@H]3[C@@](O)(C(=O)OC)C(=O)N2[C@@H]1c1ccccc1 | 0.995 (inactive) and 0.0397 (inactive) | 0.135 and -0.554 | 0.0894 and 0.169 | -0.77 (inactive) and -1.47 (inactive)
COC(=O)C1=C(C)N(Cc2ccccc2)C2=C(C(C)=O)[C@H](c3ccccc3)[C@@](O)(C(=O)OC)C(=O)N2[C@@H]1c1ccccc1 | 0.284 (inactive) and -0.864 (inactive) | 0.727 and -1.64 | 0.512 and -0.515 | -4.62 (inactive) and 0.136 (inactive)
COC(=O)C1=C(C)N(Cc2ccccc2)[C@]23O[C@](C(=O)OC)(C(=O)N2[C@@H]1c1ccccc1)[C@H]1C(=O)N(c2ccccc2)C(=O)[C@H]13 | 0.229 (inactive) and 0.555 (inactive) | -0.275 and -0.308 | -0.391 and 1.02 | -2.26 (inactive) and -1.88 (inactive)
CC(C)=NOC[C@@H](O)COCc1ccco1 | -0.651 (inactive) | 0.258 | 0.814 | -1.15 (inactive)
COC(=O)C1=C2N(Cc3ccccc3)C(C)=C(C(=O)OC)[C@@H](c3ccccc3)N2C(=O)[C@](O)(C(=O)OC)C1 | 0.109 (inactive) and 0.0955 (inactive) | 0.23 and 0.64 | 0.166 and -0.0932 | -5.1 (inactive) and -1.13 (inactive)
COC(=O)C1=C(C)N(Cc2ccccc2)C2=C3C(=O)N(c4ccccc4)C(=O)[C@@H]3[C@@](O)(C(=O)OC)C(=O)N2[C@@H]1c1ccccc1 | 0.357 (inactive) and 0.908 (inactive) | 0.673 and 0.243 | -0.441 and 0.347 | -3.12 (inactive) and -0.385 (inactive)
CC(C)CCN1CCc2nc(-c3ccccc3)c3c(c2C1)CO[C@@H](C)C3 | 0.105 (inactive) | 0.563 | 1.77 | -3.47 (inactive)
CCCC[C@@H]1CN2[C@H](c3ccc(Br)cc3)[C@@H](C)CC[C@H]2C(=O)O1 | 0.744 (inactive) and -0.433 (inactive) | -0.322 and -0.118 | -0.0735 and 0.113 | -1.48 (inactive) and -3.43 (inactive)
CO[C@@H]1COC(=O)[C@H](Cc2ccccc2)NC(=O)CC=C[C@@H](C)[C@H](OC)COC(=O)[C@@H](C)NC(=O)CC=C[C@H]1C | 0.219 (inactive) and 0.97 (inactive) | 0.499 and 0.535 | -0.446 and 0.677 | -0.525 (inactive) and -0.47 (inactive)

SMILES | composite z-score [1] | composite z-score (XIP peptide (Xip251-270)) | z-score [2] | z-score [3]
C[C@@H]1CC[C@H]2C(=O)O[C@H](CN=[N+]=[N-])CN2[C@H]1c1ccc(Br)cc1 | -0.036 (inactive) and -0.0365 (inactive) | 0.183 and 0.186 | -2.02 and -0.068 | -1.98 (inactive) and -3.31 (inactive)
CCN1C(=O)[C@H]2[C@H]3[C@H](O)[C@H](O)CC(=NNC(=O)OCc4ccc(OC)cc4)[C@H]3CC[C@H]2C1=O | 0.0568 (inactive) | 0.267 | 0.38 | 0.429 (inactive)
Cc1ccc(S(=O)(=O)N[C@H]2COC(=O)[C@@H](C)COC(=O)[C@H](C)NC(=O)CC=C[C@H]2C)cc1 | 0.0287 (inactive) | -0.188 | -0.208 | -0.0362 (inactive)
Cc1cc2c(nc1C)CCCN2CC(O)CN1CCCc2nc(-c3ccc(Br)cc3)ccc21 (configuration not stated) | 1.5 (inactive) and 4.73 (inactive) | 0.719 and 0.327 | -0.614 and 0.112 | -7.89 (inactive) and -7.9 (inactive)
CO[C@H]1COC(=O)CC=C[C@@H](C)COC(=O)[C@@H](OCc2ccccc2)C=C[C@@H]1C | -0.147 (inactive) | -0.106 | 0.56 | -0.383 (inactive)
COC(=O)C1=C(C)N(Cc2ccccc2)[C@]23O[C@](C(=O)OC)(C(=O)N2[C@@H]1c1ccccc1)[C@H]1CCCC(=O)[C@H]13 | 0.472 (inactive) and 0.134 (inactive) | -0.0169 and 0.279 | 0.0733 and -0.727 | -4.3 (inactive) and 0.514 (inactive)
COCn1c2ccccc2c2nnc(C(C)=O)nc21 | -0.0478 (inactive) and 0.199 (inactive) | -0.392 and -0.333 | -1.12 and -1.29 | 0.732 (inactive) and 0.896 (inactive)
Cc1cc2c(nc1C)CCCN2CC(C)ON=C[C@@H](C)[C@H](OCc1ccccc1)C(C)C (some centres not stated) | -0.144 (inactive) | -0.0166 | 0.5 | -0.838 (inactive)
CCCC[C@@H]1CN2[C@@H](CC[C@@H](C)[C@@H]2c2ccc(Br)cc2)C(=O)O1 | 0.177 (inactive) and 0.122 (inactive) | 0.712 and 0.647 | 0.524 and 0.888 | -3.5 (inactive) and -2.53 (inactive)
CCOC(=O)[C@H](Cc1ccccc1)NC(=O)CCC1CC(OC(=O)NCc2cccc3ccccc23)CC2(CCCC(COC(=O)NCCCN3CCCC3=O)O2)O1 (some centres not stated) | 0.684 (inactive) | 0.351 | -1.63 | -4.68 (inactive)
COC(=O)C1=C(C)N(Cc2ccccc2)[C@]23O[C@](C(=O)OC)(C(=O)N2[C@@H]1c1ccccc1)[C@H]1C(=O)N(C)C(=O)[C@H]13 | 0.0247 (inactive) and -0.317 (inactive) | 0.706 and -0.282 | -0.979 and 0.027 | -3.58 (inactive) and -1.73 (inactive)
COC(=O)C1=C(C)N(Cc2ccccc2)[C@]23O[C@](C(=O)OC)(C(=O)N2[C@@H]1c1ccccc1)[C@@H](C(=O)OC)[C@H]3C(=O)OC | 1.4 (inactive) and -0.409 (inactive) | -0.0215 and 0.118 | -0.0831 and 0.255 | -4.02 (inactive) and -0.38 (inactive)
C[C@@H]1CC[C@H]2C(=O)NC[C@@H](O)CN2[C@H]1c1ccc(Br)cc1 | 0.21 (inactive) and 0.567 (inactive) | 0.22 and 0.889 | -0.601 and 0.863 | -2.22 (inactive) and -1.74 (inactive)
Cc1ccc(S(=O)(=O)N[C@@H]2COC(=O)CC=C[C@@H](C)[C@@H]3C=C[C@H](O)[C@@H](COC(=O)CC=C[C@H]2C)O3)cc1 | 0.061 (inactive) and -0.148 (inactive) | -0.179 and 0.167 | 1.03 and -1.19 | -1.86 (inactive) and -1.1 (inactive)
COc1ccc(-c2ccc3c(n2)CCCN3CC(O)CN2CCCc3nc(-c4ccc(Br)cc4)ccc32)cc1 (configuration not stated) | 0.947 (inactive) and 1.14 (inactive) | 0.717 and 0.257 | -0.309 and 0.613 | -3.36 (inactive) and -1.95 (inactive)
COC(=O)C1=C(C)N(Cc2ccccc2)C2=C(C(C)=O)C[C@@](O)(C(=O)OC)C(=O)N2[C@@H]1c1ccccc1 | 0.411 (inactive) and 1.64 (inactive) | -0.358 and 0.645 | 0.467 and 0.637 | -1.52 (inactive) and -2.36 (inactive)
